# Several values for one entry are separate records, joined by “and”; a condition that tells them apart may be missing. Equal values may be shown once. Records with an inconclusive call do not appear. Where a call stands in place of a potency, no number is given. A structure can be active in one record and inactive in another. Activity calls are given as the source filed them. Unless noted, calls follow the shape of the dose curve; as a rule, active = well fitted curve in the direction sought with a large enough effect; inconclusive = small, poorly fitted or top-dose-only effect, or another doubt; inactive = no such curve, though single readings can be large; an effect the other way counts as inactive or inconclusive.
# Assays:
# [1] = target: Guanine nucleotide-binding protein G(i) subunit alpha-1 (Homo sapiens) (UniProt P63096); assay: qHTS Assay for Inhibitors of RGS12 GoLoco Motif Activity (Green Fluorophore) (AID 879);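 also: negative values mean loss of peptide binding seen as reduced polarization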
# Chain of Guanine nucleotide-binding protein G(i) subunit alpha-1 (Homo sapiens) (P63096 whole entry, looked up): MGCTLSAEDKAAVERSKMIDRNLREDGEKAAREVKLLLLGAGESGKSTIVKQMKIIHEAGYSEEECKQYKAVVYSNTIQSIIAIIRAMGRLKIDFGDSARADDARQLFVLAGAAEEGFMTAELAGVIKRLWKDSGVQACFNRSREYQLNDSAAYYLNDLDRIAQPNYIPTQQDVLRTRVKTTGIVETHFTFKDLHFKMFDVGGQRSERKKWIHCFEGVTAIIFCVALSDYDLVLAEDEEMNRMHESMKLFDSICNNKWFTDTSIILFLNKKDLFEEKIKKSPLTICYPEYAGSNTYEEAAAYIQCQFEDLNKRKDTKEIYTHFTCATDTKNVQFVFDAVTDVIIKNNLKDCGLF
# Procedure, shortened: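 A drop in FITC polarization marked displacement of the FITC-tagged RGS12 GoLoco peptide (10 nM) from Gαi1 (50 nM). Compounds were incubated 10 min at room temperature in Tris pH 7.5 buffer containing 150 mM NaCl, 0.1 mM GDP and 0.05% NP40; unlabeled peptide titration served as control.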
# [2] = target: Cytochrome P450 3A4 (Homo sapiens) (UniProt P08684); assay: qHTS Assay for Activators of Cytochrome P450 3A4 (AID 885); also: nearly all actives have a fitted effect of over 65% in size
# Chain of Cytochrome P450 3A4 (Homo sapiens) (P08684 whole entry, looked up): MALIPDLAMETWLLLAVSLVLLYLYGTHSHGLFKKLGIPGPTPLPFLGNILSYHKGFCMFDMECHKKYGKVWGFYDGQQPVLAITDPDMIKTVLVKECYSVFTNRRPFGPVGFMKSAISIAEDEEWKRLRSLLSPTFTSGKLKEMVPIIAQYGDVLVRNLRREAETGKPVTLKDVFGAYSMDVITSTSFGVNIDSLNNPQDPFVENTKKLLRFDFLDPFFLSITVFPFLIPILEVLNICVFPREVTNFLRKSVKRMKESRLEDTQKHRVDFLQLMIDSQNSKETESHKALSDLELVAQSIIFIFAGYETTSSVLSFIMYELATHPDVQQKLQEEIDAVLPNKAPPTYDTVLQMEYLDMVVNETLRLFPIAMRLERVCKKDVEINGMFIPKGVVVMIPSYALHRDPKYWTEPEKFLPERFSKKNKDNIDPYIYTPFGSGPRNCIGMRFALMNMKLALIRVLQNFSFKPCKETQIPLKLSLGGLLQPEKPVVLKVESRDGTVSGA
# Procedure, shortened: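 CYP3A4 activity: Luciferin-PPXE O-dealkylation, 25uM substrate, 200mM KPO4, RT throughout. Read-out is luciferase luminescence; higher values reflect activation.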
# [3] = qHTS Assay for Identification of Small Molecule Agonists for NFkB Signaling Pathway (AID 928; calls by dose curve); conditions: NFkB beta-lactamase reporter cells, blue/green ratio
# Procedure, shortened: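 Activators were sought with TNF alpha co-added at 10 pM final (its EC50) to beta-lactamase reporter cells. Cells were plated in OPTI MEM with 0.5% FBS and exposed for 5 hrs at 37 C. The FRET substrate ratio was read at 460 and 530 nm.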
# [4] = target: Pyruvate kinase (Leishmania mexicana) (UniProt Q27686); assay: qHTS Validation Assay for Inhibitors of Leishmania Mexicana Pyruvate Kinase (AID 945); also: potency is read from the fitted curve at half-maximal effect
# Chain of Pyruvate kinase (Leishmania mexicana) (Q27686 2-499 E452W): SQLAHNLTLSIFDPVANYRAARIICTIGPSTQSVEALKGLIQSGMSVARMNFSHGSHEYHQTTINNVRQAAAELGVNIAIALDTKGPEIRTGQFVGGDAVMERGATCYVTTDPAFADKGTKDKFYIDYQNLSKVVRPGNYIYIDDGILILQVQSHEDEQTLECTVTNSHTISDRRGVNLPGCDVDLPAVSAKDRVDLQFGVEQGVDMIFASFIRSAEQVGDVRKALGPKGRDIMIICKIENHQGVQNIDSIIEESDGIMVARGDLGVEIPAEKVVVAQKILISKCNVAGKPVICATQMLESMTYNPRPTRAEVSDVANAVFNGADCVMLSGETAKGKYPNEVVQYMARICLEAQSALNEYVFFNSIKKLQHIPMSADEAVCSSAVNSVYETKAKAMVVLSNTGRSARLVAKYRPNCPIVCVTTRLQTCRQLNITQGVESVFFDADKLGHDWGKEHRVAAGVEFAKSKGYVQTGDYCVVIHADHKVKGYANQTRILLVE
# Procedure, shortened: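 LmPYK E451W 0.2 nM; 0.5 mM PEP, 0.1 mM ADP, 7 mM MgCl2, 50 mM KCl, imidazole pH 7.2, 0.01% Tween 20, 0.05% BSA; 1 h RT; PKLight luminescence; DMSO-normalized.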
# [5] = target: Cytochrome P450 2D6 (Homo sapiens) (UniProt P10635); assay: qHTS Assay for Inhibitors and Substrates of Cytochrome P450 2D6 (AID 891); also: nearly all actives have a fitted effect of over 60% in size; also: potency is read from the fitted curve at half-maximal effect
# Chain of Cytochrome P450 2D6 (Homo sapiens) (P10635 whole entry, looked up): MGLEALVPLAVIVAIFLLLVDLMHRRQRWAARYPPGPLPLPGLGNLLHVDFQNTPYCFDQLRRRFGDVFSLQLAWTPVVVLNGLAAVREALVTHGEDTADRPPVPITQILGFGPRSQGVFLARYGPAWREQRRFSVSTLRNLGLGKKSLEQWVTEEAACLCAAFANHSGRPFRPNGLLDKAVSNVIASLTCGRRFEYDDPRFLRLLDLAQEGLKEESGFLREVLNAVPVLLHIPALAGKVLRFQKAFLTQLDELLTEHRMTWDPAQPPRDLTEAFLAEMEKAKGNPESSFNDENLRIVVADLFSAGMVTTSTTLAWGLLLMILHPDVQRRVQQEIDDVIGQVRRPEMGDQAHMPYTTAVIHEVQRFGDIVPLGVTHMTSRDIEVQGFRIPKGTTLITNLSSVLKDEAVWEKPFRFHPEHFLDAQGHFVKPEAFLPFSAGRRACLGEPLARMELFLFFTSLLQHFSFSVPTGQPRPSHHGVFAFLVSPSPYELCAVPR
# Procedure, shortened: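 Luminescent read-out of luciferin formed by 5 nM human CYP2D6 demethylating 30 uM Luciferin-ME EGE (Km level) over 60 min at room temperature after NADPH regeneration addition. Data normalized to full inhibition by 1.43 uM quinidine.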
# [6] = qHTS Assay for Identification of Small Molecule Antagonists for Thrombopoietin (TPO) Signaling Pathway (AID 918); conditions: TPO-dependent cell signaling reporter, antagonist mode; also: potency is read from the fitted curve at half-maximal effect; nearly all actives have a fitted effect of over 60% in size
# Procedure, shortened: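 Inhibition read as reduced luciferase luminescence after 24 h at 37 C in IL-3-deprived Ba/F3 cells carrying human TPO receptor and GPIIb-promoter reporter, stimulated with 26 pM TPO (final, its EC50) alongside compound.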
# [7] = target: Muscarinic acetylcholine receptor M1 (Rattus norvegicus) (UniProt P08482); assay: qHTS Assay for Antagonists of Acetylcholine Muscarinic M1 Receptor: Kinetic Measurement of Intracellular Calcium Response (AID 943); also: nearly all actives have a fitted effect of over 75% in size; also: potency is read from the fitted curve at half-maximal effect
# Chain of Muscarinic acetylcholine receptor M1 (Rattus norvegicus) (P08482 whole entry, looked up): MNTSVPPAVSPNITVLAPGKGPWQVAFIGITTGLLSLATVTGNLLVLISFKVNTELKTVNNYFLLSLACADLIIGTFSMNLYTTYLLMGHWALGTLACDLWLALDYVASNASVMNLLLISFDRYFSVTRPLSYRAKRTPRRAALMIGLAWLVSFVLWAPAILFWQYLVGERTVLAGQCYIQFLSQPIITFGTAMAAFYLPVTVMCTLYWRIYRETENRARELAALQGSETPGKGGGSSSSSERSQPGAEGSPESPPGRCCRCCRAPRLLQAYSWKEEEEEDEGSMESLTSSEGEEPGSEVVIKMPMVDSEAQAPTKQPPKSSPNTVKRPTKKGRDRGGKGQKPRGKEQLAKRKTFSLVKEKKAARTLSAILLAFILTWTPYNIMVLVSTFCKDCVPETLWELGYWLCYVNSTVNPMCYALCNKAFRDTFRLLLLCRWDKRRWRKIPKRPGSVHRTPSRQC
# Procedure, shortened: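 Antagonism measured as reduction of carbachol-evoked (EC80, 100 nM final) calcium flux in rat M1-CHO cells after 10 min compound exposure. Fluo-4 signal read kinetically; ratio of maximal to basal fluorescence.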
# [8] = target: Muscarinic acetylcholine receptor M1 (Rattus norvegicus) (UniProt P08482); assay: qHTS Assay for Antagonists of Acetylcholine Muscarinic M1 Receptor: Measurement of IP-One Response (AID 944); also: nearly all actives have a fitted effect of over 75% in size; also: potency is read from the fitted curve at half-maximal effect
# Procedure, shortened: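 IP1 accumulation measured via TR-FRET between d2-IP1 and Eu-cryptate anti-IP1 antibody after carbachol (200 nM, EC80) stimulation for 30 min; rat M1-transfected CHO cells received compound 10 min before agonist.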
# [9] = qHTS Assay for Identification of Small Molecule Antagonists for NFkB Signaling Pathway (AID 895; active = well fitted inhibition curve with a large enough effect in the signal ratio, with a control signal flat, not every such curve was filed as active; the % refers to the signal ratio; also: potency is read from the fitted curve at half-maximal effect)
# Procedure, shortened: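 ME-180 NFkB-bla cells (beta-lactamase under NFkB response element), plated overnight, treated with compound then 10 pM TNF alpha (about EC50) for 5 hrs at 37 C. LiveBLAzer FRET read at 460/530 nm emission, 405 nm excitation.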
# [10] = qHTS Assay for Identification of Small Molecule Agonists for Thrombopoietin (TPO) Signaling Pathway (AID 917); also: potency is read from the fitted curve at half-maximal effect
# Procedure, shortened: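 First, Ba/F3 cells with human TPO receptor were held overnight without IL-3. Next, compounds and TPO (26 pM final) were added. After 24 hrs at 37 C, luciferase detection reagent was added and luminescence measured following 10 min at room temperature.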
# [11] = target: Cytochrome P450 2C9 (Homo sapiens) (UniProt P11712); assay: qHTS Assay for Inhibitors and Substrates of Cytochrome P450 2C9 (AID 883); also: nearly all actives have a fitted effect of over 60% in size; also: potency is read from the fitted curve at half-maximal effect
# Chain of Cytochrome P450 2C9 (Homo sapiens) (P11712 whole entry, looked up): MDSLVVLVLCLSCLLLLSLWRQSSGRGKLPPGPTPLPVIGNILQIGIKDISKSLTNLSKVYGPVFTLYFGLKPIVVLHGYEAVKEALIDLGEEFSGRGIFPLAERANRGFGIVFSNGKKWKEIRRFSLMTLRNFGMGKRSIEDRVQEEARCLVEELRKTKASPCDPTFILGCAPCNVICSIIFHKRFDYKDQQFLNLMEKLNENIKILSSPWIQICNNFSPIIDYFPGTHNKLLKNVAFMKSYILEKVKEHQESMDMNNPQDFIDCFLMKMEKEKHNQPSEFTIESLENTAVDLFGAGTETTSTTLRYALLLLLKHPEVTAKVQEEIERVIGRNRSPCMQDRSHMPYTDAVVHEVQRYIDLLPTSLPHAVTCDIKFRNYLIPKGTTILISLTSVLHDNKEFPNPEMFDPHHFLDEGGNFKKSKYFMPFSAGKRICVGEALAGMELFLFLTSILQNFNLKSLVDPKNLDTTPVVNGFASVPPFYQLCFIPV
# Procedure, shortened: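 Signal: luciferase luminescence reporting luciferin produced by CYP2C9. Conditions: 10nM enzyme, Luciferin-H 100uM at KM, 25mM KPO4, 37C, 60 min NADPH-driven reaction. Reference: 57uM sulphaphenazole as 100% inhibition.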
# [12] = target: Cytochrome P450 2C19 (Homo sapiens) (UniProt P33261); assay: qHTS Assay for Inhibitors and Substrates of Cytochrome P450 2C19 (AID 899); also: nearly all actives have a fitted effect of over 60% in size; also: potency is read from the fitted curve at half-maximal effect
# Chain of Cytochrome P450 2C19 (Homo sapiens) (P33261 whole entry, looked up): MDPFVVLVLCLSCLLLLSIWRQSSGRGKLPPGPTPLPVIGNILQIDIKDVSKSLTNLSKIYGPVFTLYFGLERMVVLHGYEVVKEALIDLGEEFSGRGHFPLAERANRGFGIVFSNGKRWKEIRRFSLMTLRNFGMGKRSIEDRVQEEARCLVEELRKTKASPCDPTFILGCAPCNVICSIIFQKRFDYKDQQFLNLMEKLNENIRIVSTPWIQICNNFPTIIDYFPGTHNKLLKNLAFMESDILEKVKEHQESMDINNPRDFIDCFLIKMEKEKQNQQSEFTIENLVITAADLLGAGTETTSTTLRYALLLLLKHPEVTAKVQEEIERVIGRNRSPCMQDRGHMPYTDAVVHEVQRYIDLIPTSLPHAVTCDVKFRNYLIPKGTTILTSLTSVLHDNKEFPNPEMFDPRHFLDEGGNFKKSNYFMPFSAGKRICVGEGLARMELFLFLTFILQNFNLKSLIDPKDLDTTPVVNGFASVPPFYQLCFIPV
# Procedure, shortened: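 Signal comes from luciferase acting on luciferin released by CYP2C19-mediated hydroxylation of Luciferin-H EGE, 10uM (KM). Assay mix: 5nM enzyme, 50mM KPO4; 60 min at 37C with NADPH regeneration. Data normalized against 57uM ketoconazole.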
# [13] = target: Cytochrome P450 3A4 (Homo sapiens) (UniProt P08684); assay: qHTS Assay for Inhibitors and Substrates of Cytochrome P450 3A4 (AID 884); also: nearly all actives have a fitted effect of over 50% in size; also: potency is read from the fitted curve at half-maximal effect
# Procedure, shortened: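 Luminescent readout of luciferin produced by CYP3A4 (20 nM) dealkylation of Luciferin-PPXE, 25 uM (its KM). NADPH-driven reaction ran 60 min at RT after 10 min compound preincubation; data scaled to 57 uM ketoconazole as 100% inhibition.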
# [14] = Confirmation and Secondary Assay for Modulators of Hemoglobin Beta Chain Splicing at IVS2 654 locus (AID 910);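 also: HeLa cells stably carrying EGFP split by mutant beta-globin IVS2-654 intron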
# Procedure, shortened: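 HeLa cells stably expressing EGFP interrupted by β-globin IVS2-654 intron, seeded overnight in Opti-MEM/2% FCS, then treated 2 days at 37 °C. Restored splicing read as total peak GFP intensity per well by laser scanning cytometry (488 nm excitation, 500–520 nm emission); 500 nM antisense PNA as control.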
# [15] = Cell Viability - LYMP2-001 (AID 921); also: series mostly up to about 92 µM; nearly all actives have a fitted effect of over 70% in size
# Procedure, shortened: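 Human lymphoblastoid cells (Coriell), 2500 per well, were preincubated 5 hr at 37 C, then exposed to compounds in complete medium for 24 hr at 37 C. Cellular ATP was read by CellTiter-Glo luminescence; AC50 from Hill fits of concentration-response data.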
# [16] = Confirmation and Secondary Assay for Modulators of Hemoglobin Beta Chain Splicing at IVS2 705 locus (AID 930);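 also: HeLa cells stably expressing the EGFP-705 splicing reporter; series mostly up to about 46 µM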
# Procedure, shortened: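 HeLa cells stably carrying EGFP interrupted by mutant beta-globin IVS2-705 intron (CMV-driven) were seeded at 500 cells/well, treated next day with compound for 2 days at 37C; corrected splicing restores EGFP, read as total peak GFP intensity per well.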
# [17] = MultiTox-Fluor Cytotoxicity Assay - LYMP1-001 - Dead Cells (AID 946)
# Procedure, shortened: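 AC50 from Hill fit of concentration-response; data normalized to DMSO (basal) and 15 uM tetraoctylammonium bromide (100%). LYMP1-001 lymphoblastoid cells, 2500/well, 16 hr compound at 37 C; dead-cell protease fluorescence, Ex/Em 485/520.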
# [18] = MultiTox-Fluor Cytotoxicity Assay - LYMP1-001 - Live Cells (AID 947)
# [19] = Cell Viability - LYMP1-002 - Assay at 16 hr (AID 948)
# Procedure, shortened: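 Human lymphoblastoid cells (LYMP1-002), 2500/well, were preincubated 5 hr at 37 C, then exposed to compounds for 16 hr at 37 C in complete medium. Cellular ATP was read by CellTiter-Glo luminescence after 30 min at room temperature; AC50 from Hill fits.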
structure (smiles),measurement,setting,value
O=c1cc(N2CCOCC2)oc2c(-c3ccccc3)cccc12,outcome,[1],inactive
same,outcome,[2],inactive
same,Potency,[3],7.08 µM (active)
same,Potency,[4],inactive
O=c1c(O)c(-c2cc(O)c(O)c(O)c2)oc2cc(O)cc(O)c12,outcome,[1],inactive
same,outcome,[2],inactive
same,Potency,[5],inactive
same,Potency,[6],10 µM (active)
same,Potency,[7],inactive
same,Potency,[8],inactive
same,Potency,[4],inactive
COc1ccc2cc([C@H](C)C(=O)O)ccc2c1,outcome,[1],inactive
same,Potency,[9],inactive
same,Potency,[10],inactive
same,Potency,[4],inactive
O=C(NCCO[N+](=O)[O-])c1cccnc1,Potency,[11],2 µM (active)
same,Potency,[12],3.98 µM (active)
O=Nc1c(-c2c(O)[nH]c3cc(Br)ccc23)[nH]c2ccccc12,outcome,[1],inactive
same,outcome,[2],inactive
same,Potency,[10],0.251 µM (active)
same,Potency,[7],0.1 µM (active)
same,Potency,[8],14.1 µM (active)
Oc1ccc(-c2nc(-c3ccc(F)cc3)c(-c3ccncc3)[nH]2)cc1,outcome,[1],inactive
same,Potency,[11],7.94 µM (active)
same,Potency,[5],12.6 µM (active) and 5.01 µM (active)
same,Potency,[12],0.794 µM (active)
same,Potency,[7],inactive
same,Potency,[8],inactive
same,Potency,[4],inactive
Cc1ccc(C)c(OCCCC(C)(C)C(=O)O)c1,Potency,[11],6.31 µM (active)
same,Potency,[13],inactive
same,Potency,[14],inactive
same,Potency,[15],inactive
same,Potency,[16],inactive
same,Potency,[17],inactive
same,Potency,[18],inactive
same,Potency,[19],inactive
O=c1ccc2ccc(O)c(O)c2o1,outcome,[1],inactive
same,Potency,[9],inactive
same,Potency,[7],inactive
same,Potency,[4],inactive
O=C(O)c1cccnc1Nc1cccc(C(F)(F)F)c1,outcome,[1],inactive
same,outcome,[2],inactive
same,Potency,[5],inactive
same,Potency,[12],inactive
same,Potency,[14],inactive
same,Potency,[10],inactive
same,Potency,[16],inactive
same,Potency,[4],inactive
Cc1nc2n(c(=O)c1CCN1CCC(c3noc4cc(F)ccc34)CC1)CCCC2,outcome,[1],inactive
same,outcome,[11],inactive
same,Potency,[5],7.94 µM (active)
same,Potency,[9],inactive
same,outcome,[12],inactive
same,Potency,[10],inactive
same,Potency,[4],inactive
CC(=O)Nc1ccc(O)cc1,outcome,[11],inactive
same,outcome,[5],inactive
same,outcome,[12],inactive
same,Potency,[15],inactive
same,Potency,[17],inactive
same,Potency,[18],inactive
same,Potency,[19],inactive
CCc1nc(N)nc(N)c1-c1ccc(Cl)cc1,outcome,[11],inactive
same,outcome,[12],inactive
same,Potency,[14],inactive
same,Potency,[15],inactive
same,Potency,[16],inactive
same,Potency,[17],inactive
same,Potency,[18],inactive
same,Potency,[19],inactive
CNC[C@H](O)c1ccc(O)c(O)c1,outcome,[1],inactive
same,Potency,[10],inactive
same,Potency,[4],inactive
Cc1cc(O)c2c(c1)C(=O)c1cc(O)cc(O)c1C2=O,outcome,[1],inactive
same,Potency,[11],3.98 µM (active)
same,Potency,[5],31.6 µM (active)
same,Potency,[7],inactive
same,Potency,[8],inactive
same,Potency,[4],inactive
same,Potency,[17],inactive
same,Potency,[19],inactive
COc1ccccc1N1CCN(CCN(C(=O)C2CCCCC2)c2ccccn2)CC1,outcome,[1],inactive
same,Potency,[13],3.98 µM (active)
same,outcome,[2],inactive
same,Potency,[9],inactive
same,Potency,[10],inactive
same,Potency,[7],inactive
same,Potency,[4],inactive
O=C1NC(=O)C(c2ccccc2[N+](=O)[O-])=C1Nc1ccc(O)c(Cl)c1,outcome,[1],inactive
same,outcome,[2],inactive
same,Potency,[5],inactive
same,Potency,[7],inactive
same,Potency,[4],inactive
O=c1c(O)c(-c2ccc(O)cc2O)oc2cc(O)cc(O)c12,outcome,[1],inactive
same,Potency,[11],10 µM (active)
same,Potency,[5],inactive
same,Potency,[12],inactive
same,Potency,[14],inactive
same,Potency,[16],inactive
same,Potency,[8],inactive
same,Potency,[4],inactive
NC(=NCc1ccccc1)NC(=O)c1nc(Cl)c(N)nc1N,outcome,[1],inactive
same,Potency,[13],inactive
same,Potency,[5],5.01 µM (active)
same,Potency,[14],inactive
same,Potency,[10],12.6 µM (active)
same,Potency,[16],inactive
same,Potency,[4],inactive
CC1(C)C(=O)N(CCN2CCC(C(=O)c3ccc(F)cc3)CC2)c2ccccc21,outcome,[1],inactive
same,Potency,[11],inactive
same,outcome,[2],inactive
same,Potency,[5],1.26 µM (active)
same,Potency,[4],inactive
CCN(CC)C(=S)SSC(=S)N(CC)CC,outcome,[1],inactive
same,Potency,[11],2.51 µM (active) and 398 nM (active)
same,outcome,[2],inactive
same,Potency,[9],7.08 µM (active)
same,Potency,[14],inactive
same,Potency,[6],0.398 µM (active)
same,Potency,[16],inactive
same,Potency,[8],inactive
CC1(C)NC(=O)N(c2ccc([N+](=O)[O-])c(C(F)(F)F)c2)C1=O,outcome,[1],inactive
same,outcome,[2],inactive
same,Potency,[5],inactive
same,Potency,[12],7.94 µM (active) and 126 nM (active) and 251 nM (active)
same,Potency,[14],inactive
same,Potency,[10],inactive
same,Potency,[16],inactive
same,Potency,[4],inactive
NCCCCNCCCN,outcome,[1],inactive
same,Potency,[13],inactive
same,Potency,[9],inactive
same,Potency,[14],inactive
same,Potency,[6],6.31 µM (active)
same,Potency,[16],inactive
same,Potency,[7],inactive
same,Potency,[4],inactive
CCOC(=O)C1=C(O)C(=O)N(Cc2ccccc2)C1,Potency,[11],3.98 µM (active)
same,outcome,[2],inactive
Cc1c(OCC(F)(F)F)ccnc1CS(=O)c1nc2ccccc2[nH]1 (stereo unspecified),outcome,[1],inactive
same,outcome,[2],inactive
same,Potency,[12],1.26 µM (active)
same,Potency,[14],inactive
same,Potency,[10],inactive
same,Potency,[16],inactive
same,Potency,[8],inactive
same,Potency,[4],inactive
Cc1cccc(C#Cc2ccccc2)n1,outcome,[1],inactive
same,Potency,[11],inactive and 10 µM (active)
same,outcome,[2],inactive
same,Potency,[12],inactive and 7.94 µM (active)
same,Potency,[10],1 µM (active)
same,Potency,[4],15.8 µM (active)
Cc1cc(=O)oc2cc(O)ccc12,Potency,[11],inactive
